# In PubChem BioAssay (NCATS):
# Where “and” joins values, the source holds several entries; their conditions need not be identical. Equal values may be shown once. Values without a mark were called inactive. Results filed as inconclusive are left out. Where a call stands in place of a potency, no number is given. Calls of active or inactive are those of the source. Unless noted, calls follow the shape of the dose curve; as a rule, active = well fitted curve in the direction sought with a large enough effect; inconclusive = small, poorly fitted or top-dose-only effect, or another doubt; inactive = no such curve, though single readings can be large; an effect the other way counts as inactive or inconclusive.
# Legend:
# [1] = biological target: Luciferin 4-monooxygenase (Photinus pyralis) (UniProt P08659); test: Biochemical firefly luciferase enzyme assay for NPC (AID 624030);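 also: purified P. pyralis luciferase at 10 nM with luciferin and ATP substrate; nearly all actives have a fitted effect of over 70% in size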
# Chain of Luciferin 4-monooxygenase (Photinus pyralis) (P08659 whole entry, looked up): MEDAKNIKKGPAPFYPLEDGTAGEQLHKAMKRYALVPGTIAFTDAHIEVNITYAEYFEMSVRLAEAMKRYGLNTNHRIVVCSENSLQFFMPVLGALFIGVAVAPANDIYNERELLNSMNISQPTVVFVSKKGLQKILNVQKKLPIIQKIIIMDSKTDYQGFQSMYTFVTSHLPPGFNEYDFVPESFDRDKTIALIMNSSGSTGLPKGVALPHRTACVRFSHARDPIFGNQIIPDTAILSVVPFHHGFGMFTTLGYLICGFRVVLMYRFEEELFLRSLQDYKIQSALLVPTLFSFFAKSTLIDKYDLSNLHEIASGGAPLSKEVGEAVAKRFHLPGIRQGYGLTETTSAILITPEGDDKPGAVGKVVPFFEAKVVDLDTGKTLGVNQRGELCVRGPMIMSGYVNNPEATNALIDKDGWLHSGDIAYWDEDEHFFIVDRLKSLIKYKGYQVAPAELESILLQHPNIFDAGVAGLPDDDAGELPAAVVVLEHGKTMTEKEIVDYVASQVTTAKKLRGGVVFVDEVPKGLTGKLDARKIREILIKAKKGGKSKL
# In short: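 Counter-screen for direct inhibition of the luciferase enzyme by approved-drug library compounds, run at 10 nM enzyme in 50 mM Tris acetate (final). Luminescence was read within 5 min of enzyme-buffer addition and normalized to PTC124 versus DMSO (0%).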
# [2] = S16 Schwann cell viability assay (CellTiter-Glo assay) (AID 624031);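 also: native untransfected S16 rat Schwann cells; cellular ATP luminescence as a viability measure; nearly all actives have a fitted effect of over 70% in size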
# In short: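 Following overnight culture in 10% FBS DMEM, parental S16 rat Schwann cells are dosed for 24 h at 37 °C. Viability is read as CellTiter-Glo luminescence and expressed as % activity relative to DMSO (0%) and no-cell wells.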
# [3] = S16 Schwann cell PMP22 intronic element firefly luciferase assay (AID 624032); also: nearly all actives have a fitted effect of over 30% in size
# In short: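 Rat S16 Schwann cells stably carrying a PMP22 intronic element-driven Fluc reporter were seeded overnight, then exposed to compounds for 24 h at 37 °C. Luminescence was normalized to PTC124 (positive control) and DMSO (0% activity).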
# [4] = qHTS assay for small molecule agonists of the antioxidant response element (ARE) signaling pathway (AID 651741; active = well fitted activation curve with a large enough effect in the signal ratio; the % refers to the signal ratio)
# In short: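 Beta-lactamase reporter expression driven by the antioxidant response element in HepG2 cells was detected by fluorescence with LiveBLAzer B/G FRET substrate (2 h, room temperature) following 16 h compound treatment at 37 C.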
# [5] = qHTS assay for small molecule activators of the nuclear factor-kappa B (NF-kB) signaling pathway (AID 651749; active = well fitted activation curve with a large enough effect in the signal ratio; the % refers to the signal ratio); conditions: NF-kB-bla ME-180 cells, beta-lactamase FRET ratio, 16 h; stronger effect = higher value
# In short: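 Beta-lactamase reporter expression, controlled by NF-kB response elements in ME-180 cells, was quantified fluorometrically via FRET disruption; cells at 2,000/well had been incubated with 23 nL test compound for 16 hr.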
# [6] = biological target: Tumor necrosis factor (Homo sapiens) (UniProt P01375); test: qHTS assay to identify small molecules that stimulate Tumor Necrosis Factor-alpha (TNF-alpha) secretion (AID 651757; active = well fitted curve in the direction sought with a large enough effect in the signal ratio; the % refers to the signal ratio; also: potency is read from the fitted curve at half-maximal effect)
# Chain of Tumor necrosis factor (Homo sapiens) (P01375 whole entry, looked up): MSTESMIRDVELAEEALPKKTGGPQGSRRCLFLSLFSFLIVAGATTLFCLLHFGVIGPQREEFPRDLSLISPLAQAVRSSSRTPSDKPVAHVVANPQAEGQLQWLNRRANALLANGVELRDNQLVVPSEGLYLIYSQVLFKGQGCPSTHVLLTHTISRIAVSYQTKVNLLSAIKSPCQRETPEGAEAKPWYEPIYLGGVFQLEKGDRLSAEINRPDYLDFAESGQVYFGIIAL
# In short: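 Using 3000 THP-1 cells per well, compounds and controls were applied for 17 hrs at 37 C. Detection followed with two labeled anti-TNF-alpha antibodies (cryptate donor, XL665 acceptor) for 3 hr at room temperature, measured by TR-FRET.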
# [7] = qHTS assay for environmental chemicals that activate the Aryl hydrocarbon Receptor (AhR) signaling pathway (AID 651777); conditions: 1A2-DRE human hepatoma cells, luciferase, 24 h; activation: stronger effect = higher value; also: nearly all actives have a fitted effect of over 15% in size
# In short: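 Concentration–response screening used 1,200 1A2-DRE cells per well, 24 hr compound exposure (37 C, 5% CO2), and One-Glo luminescence as the AhR-driven CYP1A2 reporter signal.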
# [8] = biological target: Peroxisome proliferator-activated receptor alpha (Homo sapiens) (UniProt Q07869); test: qHTS assay for small molecule agonists of the peroxisome proliferator-activated receptor alpha (PPARalpha) signaling pathway (AID 651778); conditions: PathHunter PPARalpha complementation, chemiluminescence, 6 h; stronger effect = higher value
# Chain of Peroxisome proliferator-activated receptor alpha (Homo sapiens) (Q07869 whole entry, looked up): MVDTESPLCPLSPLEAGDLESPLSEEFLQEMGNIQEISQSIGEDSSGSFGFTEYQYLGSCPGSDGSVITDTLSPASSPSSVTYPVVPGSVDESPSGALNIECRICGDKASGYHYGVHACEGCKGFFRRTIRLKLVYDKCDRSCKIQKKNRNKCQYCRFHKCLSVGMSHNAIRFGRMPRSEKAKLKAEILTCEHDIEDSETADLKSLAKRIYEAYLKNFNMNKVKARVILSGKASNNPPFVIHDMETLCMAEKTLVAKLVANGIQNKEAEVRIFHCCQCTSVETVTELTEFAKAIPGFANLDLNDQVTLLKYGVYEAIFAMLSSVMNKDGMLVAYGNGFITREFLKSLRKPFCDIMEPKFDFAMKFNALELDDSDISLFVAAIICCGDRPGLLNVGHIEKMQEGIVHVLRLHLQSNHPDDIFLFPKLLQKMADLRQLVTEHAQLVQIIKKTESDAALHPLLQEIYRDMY
# In short: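 Cells plated at 2,000/well and held overnight at 37 C, 5% CO2, then compound added by pin tool for 6 hr; after PathHunter detection reagent and 60 min at room temperature, chemiluminescence from enzyme complementation was read.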
# [9] = biological target: Nuclear receptor ROR-gamma (Homo sapiens) (UniProt P51449); test: qHTS assay for small molecule antagonists of the retinoid-related orphan receptor gamma (ROR-gamma) signaling pathway (AID 651802); also: nearly all actives have a fitted effect of over 60% in size; also: potency is read from the fitted curve at half-maximal effect
# Chain of Nuclear receptor ROR-gamma (Homo sapiens) (P51449 whole entry, looked up): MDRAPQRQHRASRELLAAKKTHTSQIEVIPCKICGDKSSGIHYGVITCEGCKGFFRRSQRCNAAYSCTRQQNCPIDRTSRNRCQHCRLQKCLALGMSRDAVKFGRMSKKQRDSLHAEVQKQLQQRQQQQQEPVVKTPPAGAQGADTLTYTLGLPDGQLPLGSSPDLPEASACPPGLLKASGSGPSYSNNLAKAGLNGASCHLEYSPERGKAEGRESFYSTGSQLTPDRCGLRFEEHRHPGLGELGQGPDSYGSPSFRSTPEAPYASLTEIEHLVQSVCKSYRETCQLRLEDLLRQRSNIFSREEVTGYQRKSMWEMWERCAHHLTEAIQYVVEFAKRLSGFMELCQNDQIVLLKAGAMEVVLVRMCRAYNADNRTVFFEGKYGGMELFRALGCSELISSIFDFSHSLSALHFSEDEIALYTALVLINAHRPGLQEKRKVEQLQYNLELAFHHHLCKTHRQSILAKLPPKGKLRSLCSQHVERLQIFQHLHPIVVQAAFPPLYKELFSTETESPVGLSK
# In short: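 Doxycycline-induced reporter activity in engineered CHO cells (TET-inducible ROR, RORE-LUC) was measured by luminescence after 16hr compound exposure at 37C.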
# [10] = S16 Schwann cell PMP22 intronic element beta-lactamase assay (AID 624044; calls by dose curve; also: nearly all actives have a fitted effect of over 15% in size); conditions: S16 rat Schwann cells, PMP22 element beta-lactamase FRET, 24 h; ratio activity, negative = inhibition: at 38.3 µM (top of the series) unless noted
# In short: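 Beta-lactamase reporter under a PMP22 intronic regulatory element in stable S16 rat Schwann cells; 24 h compound exposure. 460 nm blue signal normalized between DMSO (0%) and potassium clavulanate, with 535 nm FRET tracking viability; curves classed by r2 and response.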
SMILES,Potency [1],Potency [2],Potency [3],Potency [4],activation [5],Potency [6],activation [7],max response [8],Potency [9],"ratio activity, negative = inhibition [10] [%]"
COC(=O)c1ccccc1O,inactive,inactive,inactive,inactive,-1.33% and 1.01%,inactive,0.888% and 1.53%,-2.75% and -2.44%,inactive,
COc1ccccc1N1CCN(CCCC(=O)c2ccc(F)cc2)CC1,inactive,inactive,,,,,,,,-14.3
C[C@H]1O[C@@H](O[C@H]2[C@@H](O)C[C@H](O[C@H]3[C@@H](O)C[C@H](O[C@H]4CC[C@@]5(C)[C@H](CC[C@@H]6[C@@H]5C[C@@H](O)[C@]5(C)[C@@H](C7=CC(=O)OC7)CC[C@]65O)C4)O[C@@H]3C)O[C@@H]2C)C[C@H](O)[C@@H]1O,inactive,inactive,inactive,,-3.56% and -2.4%,0.376 µM (active),2.26% and 1.31%,3.82% and -3.75%,9.44 µM (active),
c1ccc2ccccc2c1,inactive,inactive,inactive,inactive,0.258% and -0.756%,inactive,0.0968% and 0.369%,-3.91% and 0.0956%,inactive,
COC(=O)C(CN)c1c[nH]c2ccc(OC)cc12 (stereo unspecified),inactive,inactive,,,,,,,,0.76
CCCCC(CC)COS(=O)(=O)O (stereo unspecified),inactive,inactive,inactive,,-1.03%,,-1.44%,-1.27%,,
N[C@@H](Cc1cc(I)c(Oc2ccc(O)c(I)c2)c(I)c1)C(=O)O,inactive,inactive,,,,,,-3.23%,,-3.84
CCOC(=O)C1=C(COCCN)NC(C)=C(C(=O)OC)C1c1ccccc1Cl (stereo unspecified),inactive,,inactive,,,,,,,
CCOC(C)OCC,inactive,inactive,inactive,,0.0884%,inactive,-0.455%,-1.13%,inactive,
O[C@@H]([C@H](O)[C@H](O)CBr)[C@H](O)CBr,inactive,inactive,,,,,,,,3.07
N#Cc1ccc2c(c1)N(CCCN1CCC(O)CC1)c1ccccc1S2,inactive,inactive,,,,,,,,-13.2
NC(=O)Oc1ccc(Cc2ccccc2)cc1,inactive,inactive,,,,,,,,-0.76
